Most compounds without a hit are left out; they make up all but 2.8% or so of the library.
CF NFkB inh = inhibitors of PAF-induced NF-kB signaling, primary screen, cell-based, GFP fluorescence, uHTS; inhibition, % at 5 µM; AID 588850, 2011; hit rate 0.86% among 360,000; KKLEB NF-kB-GFP reporter, GFP fluorescence overnight;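 active means at least 50% inhibition at 5 µM, scaled per plate between neutral and stimulator controls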;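 further: PAF is a Pseudomonas aeruginosa culture filtrate used as stimulus; plate controls were PAF-stimulated DMSO wells for no effect and unstimulated DMSO wells for full effect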
KKLEB cytotox = cytotoxicity in KKLEB CF airway cells, primary screen, cytotoxicity control for CF NF-kB inhibitor project, cell-based, uHTS, fluorescence assay plates | KKLEB CF airway cells viability, ATPlite luminescence, overnight; stronger effect = lower value; cells stimulated with P. aeruginosa culture filtrate | activity change (cytotoxicity), % at 5 µM | hit rate 0.36% among 360,000 | AID 602141, 2011;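 active means corrected activity change at or below -50% at 5 µM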
Peg3 prom inh = Peg3 promoter-driven luciferase inhibitors, primary screen, cell-based, HeLa, luciferase luminescence. HeLa PEG-Prom luciferase reporter, overnight. inhibition, % at 20 µM. hit rate 1.7% among 360,000;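 active means inhibition of at least 50% at 20 µM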
Beta2AR agonist = beta2AR agonists driving receptor internalization, primary screen, cell-based, FAP fluorogen, flow cytometry; Beta-2 adrenergic receptor (Homo sapiens), P07550; Am2.2-beta2AR cells; hit rate 0.43% among 340,000; response, % (concentration not given with the values); AID 504454, 2011;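 active means response above a set limit, near 3 SD of response in nonfluorescent compounds, cut at about 42% in these data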
Target sequence (P07550 whole entry, looked up): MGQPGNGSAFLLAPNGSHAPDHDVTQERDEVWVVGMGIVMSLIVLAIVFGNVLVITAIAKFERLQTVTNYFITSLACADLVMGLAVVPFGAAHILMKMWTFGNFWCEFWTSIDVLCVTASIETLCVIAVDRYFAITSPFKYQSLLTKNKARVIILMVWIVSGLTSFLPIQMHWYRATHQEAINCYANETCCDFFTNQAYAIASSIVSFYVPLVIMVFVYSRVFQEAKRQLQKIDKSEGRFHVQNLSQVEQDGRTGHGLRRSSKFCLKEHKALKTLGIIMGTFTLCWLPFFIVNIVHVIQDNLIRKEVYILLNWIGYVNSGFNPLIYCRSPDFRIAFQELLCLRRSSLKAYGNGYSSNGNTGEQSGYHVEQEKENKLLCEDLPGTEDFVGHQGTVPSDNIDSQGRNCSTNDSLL
MITF TRPM1 inh = inhibitors of MITF-dependent TRPM1 promoter reporter, primary screen, cell-based, SK-MEL-5, single point, luciferase. AID 488899, 2010. inhibition, % at 12.5 µM. SK-MEL-5 TRPM1 promoter luciferase, 24 h. hit rate 0.83% among 330,000;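 active means mean inhibition across replicates of 60% or more, whatever share of single replicates reaches that level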
HIF-2a block = HIF-2a reporter inhibitors, primary screen, luminescence, 786-0 RCC cells; 786-0 RCC cells HIF-2a reporter, luciferase luminescence, overnight; inhibition, % at 18.8 µM; hit rate 0.72% among 360,000; AID 624352, 2012;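 active means inhibition of the luminescence signal of 40% or more relative to plate controls, in a single-dose primary screen at 18.75 µM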
Mdm2-MdmX confirm = retested Mdm2-MdmX interaction blockers, confirmation, cell-based, luminescence, single concentration, set 2; SaOS-2 split-luciferase Mdm2/MdmX complementation; inhibition, % at 8 µM; shares compounds with HIF-2a block; hit rate 99% among 740;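 active means mean inhibition of the luminescence signal across two replicates at or above 26 percent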
HIF-2a conf = HIF-2a reporter inhibitor retest, confirmation, luminescence, 786-0 RCC cells; inhibition, % at 18.8 µM; hit rate 56% among 1,800; shares compounds with HIF-2a block; HIF-2a luciferase reporter luminescence, overnight;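 active means mean inhibition across four replicates of at least 40 percent at the single tested concentration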
HIF-1a counter = HIF-1a luciferase reporter signal reduction – MiaPaCa-2 cells, single concentration, counter-screen for HIF-2a inhibitor project, confirmation | shares compounds with HIF-2a block | MiaPaCa-2 HIF-1a luciferase reporter, desferoxamine, overnight | inhibition, % at 18.8 µM | hit rate 72% among 1,800;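 active means mean inhibition of the reporter signal across four replicates at the single tested dose of 50% or more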
Starred values were filed as active, the others as inactive.

`CC1(C)Cc2c(sc(NC(=O)COc3cccc4ccccc34)c2C#N)C(C)(C)N1` gave CF NFkB inh -29, KKLEB cytotox -22, Peg3 prom inh 90*, Beta2AR agonist 35, MITF TRPM1 inh 37, HIF-2a block 49*, Mdm2-MdmX confirm 103*, HIF-2a conf 6 and HIF-1a counter 53*.
Screening CCCNC(=O)C1(C)CCCN(C(=O)c2c(C)noc2C)C1 (stereo not drawn) returned CF NFkB inh 31, KKLEB cytotox -24, Peg3 prom inh 16 and HIF-2a block 9.
Screening O=C(Nc1ccc(Nc2ccncc2)cc1)c1ccc([N+](=O)[O-])cc1 returned CF NFkB inh 16, KKLEB cytotox -1, Peg3 prom inh 80*, Beta2AR agonist 2, MITF TRPM1 inh 86*, HIF-2a block 48*, HIF-2a conf -23 and HIF-1a counter 27.
Screening CC(C)=CCC/C(C)=C/CNC(=O)C[C@H]1C[C@H](C(=O)N2CCOCC2)[C@@]2(CCC3CCCC3)c3[nH]c4cc(CCC(=O)N(C)C)ccc4c3CCN2C1=O returned CF NFkB inh -1, KKLEB cytotox -2, Peg3 prom inh 49, Beta2AR agonist 1, MITF TRPM1 inh 15, HIF-2a block 80*, HIF-2a conf -6 and HIF-1a counter 106*.
Screening COc1ccc(OC)c(S(=O)(=O)ON2C(=O)c3ccccc3C2=O)c1 returned CF NFkB inh -10, KKLEB cytotox 0, Peg3 prom inh 54*, Beta2AR agonist -1, MITF TRPM1 inh 31, HIF-2a block 57*, HIF-2a conf 60* and HIF-1a counter 23.
Screening O=C1C=CC(=O)N1CCCCCCCCCCN1C(=O)C=CC1=O returned CF NFkB inh 74*, KKLEB cytotox -25, Peg3 prom inh 102*, Beta2AR agonist 16, MITF TRPM1 inh 91*, HIF-2a block 71*, HIF-2a conf 61* and HIF-1a counter 80*.
`O=C(c1ccc(Br)cc1)C(CN1CCOCC1)c1ccccc1` (stereo not drawn) gave CF NFkB inh 62*, KKLEB cytotox -64*, Peg3 prom inh 50, Beta2AR agonist 21, MITF TRPM1 inh 40, HIF-2a block 70*, HIF-2a conf -10 and HIF-1a counter -31.
For CC(C)Cc1nc2oc3c(Cl)ncnc3c2c2c1CCCC2 the results were CF NFkB inh 22, KKLEB cytotox -2, Peg3 prom inh 113*, Beta2AR agonist 25, MITF TRPM1 inh 3, HIF-2a block 75*, HIF-2a conf 45* and HIF-1a counter 100*.
For COC(=O)C(=C/C(C)=C/c1cccnc1)C(=O)OC the results were CF NFkB inh 21, KKLEB cytotox 8, Peg3 prom inh 60*, Beta2AR agonist -5, MITF TRPM1 inh 45, HIF-2a block 43*, HIF-2a conf 26 and HIF-1a counter 13.
For O=C(CCc1nc2ccccc2c(=O)[nH]1)N1CCN(S(=O)(=O)c2ccccc2Br)CC1 the results were CF NFkB inh 25, KKLEB cytotox -12, Peg3 prom inh 7, Beta2AR agonist 13, MITF TRPM1 inh 26, HIF-2a block 48*, HIF-2a conf 23 and HIF-1a counter 89*.
`O=C(NCc1ccccc1)C1C(=O)Nc2ccccc2C(=O)N1c1ccc2c(c1)OCCO2` (stereo not drawn) gave HIF-2a block -70.
`O=C(NCc1cccnc1)/C(=C/c1ccc(-c2cccc(Cl)c2)o1)S(=O)(=O)c1ccccc1` gave CF NFkB inh 6, KKLEB cytotox -13, Peg3 prom inh 15, Beta2AR agonist 29, MITF TRPM1 inh -19, HIF-2a block 43*, Mdm2-MdmX confirm 103*, HIF-2a conf 34 and HIF-1a counter 30.
Screening COc1ccccc1N(C)S(=O)(=O)c1ccc(C(=O)Nc2ncc(C)s2)cc1 returned CF NFkB inh 3, KKLEB cytotox 11, Peg3 prom inh 29, Beta2AR agonist -4, MITF TRPM1 inh 6 and HIF-2a block -2.
Screening CC(C)CN1C(=O)C(=O)N(CC(=O)NC(C)CCc2ccccc2)C1=O (stereo not drawn) returned CF NFkB inh -10, KKLEB cytotox 11, Peg3 prom inh 17, Beta2AR agonist -8, MITF TRPM1 inh -5 and HIF-2a block 8.
For CCOC(=O)c1nc2sc(C)c(C)c2c(=O)[nH]1 the results were CF NFkB inh -6, KKLEB cytotox 3, Peg3 prom inh 5, Beta2AR agonist 2, MITF TRPM1 inh 12 and HIF-2a block 6.
CCCCOC(=O)C1=C(C)NC(=O)NC1c1ccc2c(c1)OCO2 (stereo not drawn) was read as CF NFkB inh -6, KKLEB cytotox 3, Peg3 prom inh 9, Beta2AR agonist -8, MITF TRPM1 inh 14 and HIF-2a block 14.

Screening results (PubChem)
